# Results: the supplement of paper PMC10849652
# Targets with a hit are over-represented here; the source holds about 7,900 in all. About 0.6% of all pairs of compound and target were hits. Values without a mark were called inactive.
# Assays:
# Experiment in all cases: log2 fold change, soluble protein after heating vs DMSO (PISA); higher = thermal stabilisation; K562 cells, 10 uM, 30 min; active = over 0.2 and 3.5 SD of the protein, either way, in both replicates (recomputed)
# saracatinib = compound: CN1CCN(CCOc2cc(OC3CCOCC3)c3c(Nc4c(Cl)ccc5c4OCO5)ncnc3c2)CC1 [saracatinib]
# Summary of the method: (§1)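 Thermal stability values are relative to control samples and come from duplicates. They are expressed as log2 fold changes. For measurement, K562 cells (2×10^6 cells/mL) received 10 μM compound for 30 min, and aliquots were heated for 3 min over 48°C-58°C, pooled, and extracted at 4°C in PBS with 0.5% NP-40. Soluble protein, the supernatant after 21,000xg for 90 min, was quantified by TMTpro 16plex LC-MS/MS with equalised channel sums.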
# sotrastaurin = compound: CN1CCN(c2nc(C3=C(c4c[nH]c5ccccc45)C(=O)NC3=O)c3ccccc3n2)CC1 [sotrastaurin]
# Summary of the method: as §1
# alvocidib = compound: CN1CC[C@H](c2c(O)cc(O)c3c(=O)cc(-c4ccccc4Cl)oc23)[C@H](O)C1 [alvocidib]
# Summary of the method: as §1
# Tubastatin A = compound: CN1CCc2c(c3ccccc3n2Cc2ccc(C(=O)NO)cc2)C1 [Tubastatin A]
# Summary of the method: as §1
# [1] = compound: CNC(=O)C1=CC=CC=C1NC2=NC(=NC=C2Cl)NC3=C(C=C(C=C3)N4CCOCC4)OC
# Summary of the method: as §1
# defactinib = compound: CNC(=O)c1ccc(Nc2ncc(C(F)(F)F)c(NCc3nccnc3N(C)S(C)(=O)=O)n2)cc1 [defactinib]
# Summary of the method: as §1
# rucaparib = compound: CNCc1ccc(-c2[nH]c3cc(F)cc4c3c2CCNC4=O)cc1 [rucaparib]
# Summary of the method: as §1
# [2] = compound: CNc1nc(-c2ccc3c(N)n[nH]c3c2)cc(N2C[C@@H](C(=O)NC3CCCCC3)CC[C@H]2C)n1
# Summary of the method: as §1
# encorafenib = compound: COC(=O)N[C@@H](C)CNc1nccc(-c2cn(C(C)C)nc2-c2cc(Cl)cc(NS(C)(=O)=O)c2F)n1 [encorafenib]
# Summary of the method: as §1
# [3] = compound: COC(=O)[C@H](CCSC)NC(=O)C1=C(C=C(C=C1)NC[C@H](CS)N)C2=CC=CC=C2
# Summary of the method: as §1
# [4] = compound: COC1=CC=C(C=C1)CN2C=CC3=C2C=C(C=C3)C(=O)NO
# Summary of the method: as §1
# filanesib = compound: CON(C)C(=O)N1N=C(c2cc(F)ccc2F)S[C@@]1(CCCN)c1ccccc1 [filanesib]
# Summary of the method: as §1
# zotarolimus = compound: CO[C@H]1C[C@@H]2CC[C@@H](C)[C@@](O)(O2)C(=O)C(=O)N2CCCC[C@H]2C(=O)O[C@H]([C@H](C)C[C@@H]2CC[C@H](n3cnnn3)[C@H](OC)C2)CC(=O)[C@H](C)/C=C(\C)[C@@H](O)[C@@H](OC)C(=O)[C@H](C)C[C@H](C)/C=C/C=C/C=C/1C [zotarolimus]
# Summary of the method: as §1
# idasanutlin = compound: COc1cc(C(=O)O)ccc1NC(=O)[C@@H]1N[C@@H](CC(C)(C)C)[C@](C#N)(c2ccc(Cl)cc2F)[C@H]1c1cccc(Cl)c1F [idasanutlin]
# Summary of the method: as §1
# alisertib = compound: COc1cc(Nc2ncc3c(n2)-c2ccc(Cl)cc2C(c2c(F)cccc2OC)=NC3)ccc1C(=O)O [alisertib]
# Summary of the method: as §1
# [5] = compound: COc1cc2nc(-c3cc(F)ccc3O)nc(N[C@@H]3CNC[C@H]3C(C)(C)O)c2cc1OC
# Summary of the method: as §1
# gefitinib = compound: COc1cc2ncnc(Nc3ccc(F)c(Cl)c3)c2cc1OCCCN1CCOCC1 [gefitinib]
# Summary of the method: as §1
# [6] = compound: COc1cccc2cc(-c3nc([C@H]4CC[C@H](C(=O)O)CC4)n4ncnc(N)c34)[nH]c12
# Summary of the method: as §1
# lapatinib = compound: CS(=O)(=O)CCNCc1ccc(-c2ccc3ncnc(Nc4ccc(OCc5cccc(F)c5)c(Cl)c4)c3c2)o1 [lapatinib]
# Summary of the method: as §1
# pictilisib = compound: CS(=O)(=O)N1CCN(Cc2cc3nc(-c4cccc5[nH]ncc45)nc(N4CCOCC4)c3s2)CC1 [pictilisib]
# Summary of the method: as §1
# Sequence of UniProt Q9UII2 (Q9UII2 whole entry, looked up): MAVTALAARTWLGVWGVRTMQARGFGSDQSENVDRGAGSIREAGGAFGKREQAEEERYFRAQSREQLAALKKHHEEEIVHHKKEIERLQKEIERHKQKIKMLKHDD
# Sequence of UniProt Q9BRQ8 (Q9BRQ8 whole entry, looked up): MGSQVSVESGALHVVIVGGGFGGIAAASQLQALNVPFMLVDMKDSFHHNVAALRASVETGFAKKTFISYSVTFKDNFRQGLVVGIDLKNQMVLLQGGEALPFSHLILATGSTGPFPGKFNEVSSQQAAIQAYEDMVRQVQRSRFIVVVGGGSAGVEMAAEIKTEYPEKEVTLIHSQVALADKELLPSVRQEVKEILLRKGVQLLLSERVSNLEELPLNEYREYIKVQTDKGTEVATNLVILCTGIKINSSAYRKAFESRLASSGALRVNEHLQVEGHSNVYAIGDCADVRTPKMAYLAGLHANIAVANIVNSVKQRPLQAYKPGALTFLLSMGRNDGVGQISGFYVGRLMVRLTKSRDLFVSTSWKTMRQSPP
# Sequence of UniProt Q9ULC5 (Q9ULC5 whole entry, looked up): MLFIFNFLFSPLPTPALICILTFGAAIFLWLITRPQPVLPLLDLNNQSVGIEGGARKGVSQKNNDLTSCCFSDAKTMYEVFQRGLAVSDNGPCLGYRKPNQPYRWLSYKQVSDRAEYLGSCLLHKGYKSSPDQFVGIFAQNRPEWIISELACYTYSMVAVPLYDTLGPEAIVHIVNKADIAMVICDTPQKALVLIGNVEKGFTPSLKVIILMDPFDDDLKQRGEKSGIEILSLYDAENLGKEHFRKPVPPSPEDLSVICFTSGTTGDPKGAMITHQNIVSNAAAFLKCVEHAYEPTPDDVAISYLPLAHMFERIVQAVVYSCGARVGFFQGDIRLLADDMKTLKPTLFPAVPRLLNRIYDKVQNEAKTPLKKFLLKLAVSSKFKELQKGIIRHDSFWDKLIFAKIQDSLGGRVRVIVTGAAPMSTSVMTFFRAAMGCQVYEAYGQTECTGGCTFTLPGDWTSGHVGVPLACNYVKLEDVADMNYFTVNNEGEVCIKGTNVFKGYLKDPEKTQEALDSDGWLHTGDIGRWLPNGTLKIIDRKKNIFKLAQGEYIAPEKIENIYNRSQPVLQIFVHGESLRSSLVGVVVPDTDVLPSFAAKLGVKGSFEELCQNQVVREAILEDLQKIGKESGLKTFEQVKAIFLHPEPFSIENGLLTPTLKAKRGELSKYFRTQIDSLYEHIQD
# Sequence of UniProt P00966 (P00966 whole entry, looked up): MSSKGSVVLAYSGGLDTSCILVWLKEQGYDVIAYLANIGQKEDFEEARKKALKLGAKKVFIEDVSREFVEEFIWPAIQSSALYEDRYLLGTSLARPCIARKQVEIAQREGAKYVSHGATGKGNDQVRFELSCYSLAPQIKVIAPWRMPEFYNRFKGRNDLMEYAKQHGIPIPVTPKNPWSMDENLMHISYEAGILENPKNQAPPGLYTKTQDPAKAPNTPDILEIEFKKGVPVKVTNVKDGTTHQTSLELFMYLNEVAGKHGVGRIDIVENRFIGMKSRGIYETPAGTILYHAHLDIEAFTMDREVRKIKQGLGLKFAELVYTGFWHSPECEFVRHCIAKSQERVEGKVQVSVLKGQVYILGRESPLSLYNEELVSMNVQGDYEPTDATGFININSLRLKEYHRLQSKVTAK
# Sequence of UniProt Q15059 (Q15059 whole entry, looked up): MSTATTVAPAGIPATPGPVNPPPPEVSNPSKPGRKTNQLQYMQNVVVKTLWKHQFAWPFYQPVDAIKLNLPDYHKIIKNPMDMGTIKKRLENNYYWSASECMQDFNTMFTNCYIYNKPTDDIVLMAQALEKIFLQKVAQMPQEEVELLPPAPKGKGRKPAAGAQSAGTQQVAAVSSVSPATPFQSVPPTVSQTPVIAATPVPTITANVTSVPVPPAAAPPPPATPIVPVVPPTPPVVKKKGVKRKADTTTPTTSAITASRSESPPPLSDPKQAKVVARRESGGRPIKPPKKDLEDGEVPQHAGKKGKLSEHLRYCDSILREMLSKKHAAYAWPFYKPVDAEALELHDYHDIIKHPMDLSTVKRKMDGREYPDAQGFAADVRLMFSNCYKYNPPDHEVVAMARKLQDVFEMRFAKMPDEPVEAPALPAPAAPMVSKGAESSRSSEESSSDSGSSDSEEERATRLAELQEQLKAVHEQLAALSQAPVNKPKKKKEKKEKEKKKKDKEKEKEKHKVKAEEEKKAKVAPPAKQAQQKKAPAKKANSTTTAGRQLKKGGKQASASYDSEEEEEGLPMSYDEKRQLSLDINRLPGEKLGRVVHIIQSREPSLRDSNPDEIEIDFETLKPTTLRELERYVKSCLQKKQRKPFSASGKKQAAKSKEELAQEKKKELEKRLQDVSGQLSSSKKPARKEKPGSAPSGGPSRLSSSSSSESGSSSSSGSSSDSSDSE
# Sequence of UniProt Q7L1Q6 (Q7L1Q6 whole entry, looked up): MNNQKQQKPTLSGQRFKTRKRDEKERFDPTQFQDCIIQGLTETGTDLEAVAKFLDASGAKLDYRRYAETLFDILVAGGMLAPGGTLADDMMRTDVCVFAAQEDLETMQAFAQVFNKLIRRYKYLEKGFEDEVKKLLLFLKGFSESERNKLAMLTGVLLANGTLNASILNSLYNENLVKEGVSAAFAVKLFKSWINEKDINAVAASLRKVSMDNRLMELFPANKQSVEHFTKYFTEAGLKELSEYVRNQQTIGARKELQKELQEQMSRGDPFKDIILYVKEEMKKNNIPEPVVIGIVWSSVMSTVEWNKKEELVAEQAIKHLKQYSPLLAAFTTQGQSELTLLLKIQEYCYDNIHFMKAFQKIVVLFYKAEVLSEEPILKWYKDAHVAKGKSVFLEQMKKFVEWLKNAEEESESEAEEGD
# Sequence of UniProt P21283 (P21283 whole entry, looked up): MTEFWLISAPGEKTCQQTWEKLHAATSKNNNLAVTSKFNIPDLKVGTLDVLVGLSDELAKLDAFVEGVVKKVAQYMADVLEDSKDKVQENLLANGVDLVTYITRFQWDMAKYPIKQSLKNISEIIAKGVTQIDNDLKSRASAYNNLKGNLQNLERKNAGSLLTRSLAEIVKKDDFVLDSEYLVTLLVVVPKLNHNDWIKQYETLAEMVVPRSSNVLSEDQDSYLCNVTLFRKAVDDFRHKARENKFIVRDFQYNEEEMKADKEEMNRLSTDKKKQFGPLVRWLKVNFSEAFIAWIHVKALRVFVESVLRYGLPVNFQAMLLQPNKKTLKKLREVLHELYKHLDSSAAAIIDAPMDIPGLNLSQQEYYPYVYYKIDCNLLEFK
# Sequence of UniProt Q9H0E9 (Q9H0E9 whole entry, looked up): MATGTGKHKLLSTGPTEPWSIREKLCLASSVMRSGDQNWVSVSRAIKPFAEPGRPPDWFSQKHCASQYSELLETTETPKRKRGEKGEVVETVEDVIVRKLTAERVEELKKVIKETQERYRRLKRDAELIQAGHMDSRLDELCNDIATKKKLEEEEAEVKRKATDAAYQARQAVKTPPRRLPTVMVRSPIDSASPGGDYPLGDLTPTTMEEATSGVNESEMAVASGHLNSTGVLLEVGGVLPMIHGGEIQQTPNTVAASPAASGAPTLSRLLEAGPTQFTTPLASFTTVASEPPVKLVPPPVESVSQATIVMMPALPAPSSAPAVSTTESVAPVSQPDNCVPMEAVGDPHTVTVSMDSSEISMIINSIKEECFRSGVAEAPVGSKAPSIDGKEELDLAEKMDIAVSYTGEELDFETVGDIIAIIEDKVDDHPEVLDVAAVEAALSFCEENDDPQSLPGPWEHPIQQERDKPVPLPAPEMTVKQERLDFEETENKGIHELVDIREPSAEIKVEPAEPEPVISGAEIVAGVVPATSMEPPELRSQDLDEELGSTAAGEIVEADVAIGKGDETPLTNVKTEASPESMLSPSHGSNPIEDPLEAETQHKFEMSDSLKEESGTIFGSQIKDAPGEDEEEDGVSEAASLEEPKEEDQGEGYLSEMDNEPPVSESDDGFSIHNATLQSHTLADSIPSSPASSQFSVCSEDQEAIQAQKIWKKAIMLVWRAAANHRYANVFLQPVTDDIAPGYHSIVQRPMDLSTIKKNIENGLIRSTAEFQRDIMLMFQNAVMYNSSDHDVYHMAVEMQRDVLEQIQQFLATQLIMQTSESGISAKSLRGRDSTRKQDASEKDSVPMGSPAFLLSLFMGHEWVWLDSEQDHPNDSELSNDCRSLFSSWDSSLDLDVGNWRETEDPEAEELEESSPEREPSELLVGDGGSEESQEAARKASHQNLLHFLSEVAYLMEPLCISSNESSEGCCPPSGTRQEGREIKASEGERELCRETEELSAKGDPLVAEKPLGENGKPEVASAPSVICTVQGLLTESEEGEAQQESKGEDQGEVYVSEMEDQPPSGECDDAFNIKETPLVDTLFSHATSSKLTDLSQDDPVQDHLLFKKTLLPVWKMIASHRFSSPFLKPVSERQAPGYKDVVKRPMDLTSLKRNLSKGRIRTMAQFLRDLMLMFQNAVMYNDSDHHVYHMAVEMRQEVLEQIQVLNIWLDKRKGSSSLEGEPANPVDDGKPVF
# Sequence of UniProt Q13795 (Q13795 whole entry, looked up): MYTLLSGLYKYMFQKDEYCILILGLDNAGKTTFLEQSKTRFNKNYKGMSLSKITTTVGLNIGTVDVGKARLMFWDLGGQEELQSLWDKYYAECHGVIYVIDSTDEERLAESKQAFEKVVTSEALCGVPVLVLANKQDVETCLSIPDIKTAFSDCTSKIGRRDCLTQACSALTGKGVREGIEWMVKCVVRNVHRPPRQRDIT
# Sequence of UniProt Q9NXW9 (Q9NXW9 whole entry, looked up): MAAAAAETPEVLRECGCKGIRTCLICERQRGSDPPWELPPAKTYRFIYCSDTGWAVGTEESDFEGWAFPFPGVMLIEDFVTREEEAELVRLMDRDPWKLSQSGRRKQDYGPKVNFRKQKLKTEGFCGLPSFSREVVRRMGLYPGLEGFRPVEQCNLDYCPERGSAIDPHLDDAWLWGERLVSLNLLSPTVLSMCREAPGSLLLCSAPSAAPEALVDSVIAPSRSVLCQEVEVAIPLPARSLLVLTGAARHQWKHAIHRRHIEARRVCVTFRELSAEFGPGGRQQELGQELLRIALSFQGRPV
Target,log2 fold change (saracatinib),log2 fold change (sotrastaurin),log2 fold change (alvocidib),log2 fold change (Tubastatin A),log2 fold change [1],log2 fold change (defactinib),log2 fold change (rucaparib),log2 fold change [2],log2 fold change (encorafenib),log2 fold change [3],log2 fold change [4],log2 fold change (filanesib),log2 fold change (zotarolimus),log2 fold change (idasanutlin),log2 fold change (alisertib),log2 fold change [5],log2 fold change (gefitinib),log2 fold change [6],log2 fold change (lapatinib),log2 fold change (pictilisib)
AP2A2 isoform 2 (UniProt O94973),0.006,-0.028,0.052,0.022,0.022,-0.006,0.077,-0.053,-0.002,-0.008,0.009,0.064,0.003,0.022,-0.095,0.083,0.027,0,0.01,-0.002
AP2M1 (UniProt Q96CW1),0.032,0.008,0.017,0.002,0.005,0.016,0.026,0.001,0.008,-0.014,-0.008,0.048,0.017,-0.018,-0.06,0.01,0.032,0.01,0.014,-0.021
BMP2K (UniProt Q9NSY1),0.071,0.023,0.088,0.015,0.183,0.179,0.064,-0.029,-0.069,-0.012,0.032,-0.019,0.029,-0.092,0,0.055,0.024,0.111,0.01,0.102
BRD3 (UniProt Q15059),0.093,-0.116,-0.076,-0.571 (active),0.011,-0.319,-0.083,0.325,0.086,-0.128,0.027,0.297,-0.077,-0.012,-0.035,0.086,0.227,-0.002,-0.057,0.081
ATP6V1C1 (UniProt P21283),-0.193,-0.07,0.026,0.059,-0.034,-0.011,0.137,0.004,0.083,-0.013,-0.012,0.029,0.08,0.016,-0.069,-0.091,-0.286,-0.206,-0.046,-0.022
ALDH9A1 isoform 3 (UniProt P49189),-0.019,0.01,-0.007,-0.024,0.05,-0.024,-0.054,-0.009,-0.016,-0.005,-0.006,-0.04,0.001,-0.006,0.017,-0.01,-0.028,0.041,-0.007,-0.002
BZW1 isoform 3 (UniProt Q7L1Q6),-0.083,-0.207,-0.098,0.047,-0.054,-0.141,0.128,0.027,0.158,-0.1,0.033,-0.069,0.052,-0.152,-0.078,-0.032,-0.028,-0.13,-0.071,-0.071
AIFM2 (UniProt Q9BRQ8),0.017,0.08,-0.02,-0.026,-0.016,-0.029,0.011,0.003,-0.017,-0.01,-0.019,-0.025,0.097,-0.017,-0.078,0.023,0.096,0.061,0.135,0.121
BRIP1 (UniProt Q9BX63),-0.034,-0.016,-0.067,-0.089,0.001,0.083,-0.068,-0.088,-0.003,0.018,0.072,0.098,0.061,-0.14,–,0.126,0.047,–,0.003,0.067
ASS1 (UniProt P00966),0.062,0.088,-0.098,-0.183,-0.047,-0.007,0.11,-0.122,-0.018,0.045,–,-0.101,0.012,-0.085,0.254,0.047,-0.005,0.056,-0.012,0.018
ALKBH4 (UniProt Q9NXW9),-0.072,-0.106,-0.227,0.086,0.198,-0.056,0.07,0.03,0.074,0.071,-0.203,-0.036,0.06,-0.036,0.086,-0.058,–,0.014,-0.023,0.106
BRAP (UniProt Q7Z569),-0.04,-0.198,-0.042,0.046,0.057,-0.087,0.076,-0.024,0.042,-0.064,0.062,0.02,0.01,0.028,-0.058,-0.108,0.053,-0.134,0.073,-0.055
ATP5IF1 (UniProt Q9UII2),-0.111,0.111,0.013,-0.039,-0.014,0.046,-0.011,0.011,-0.063,-0.244 (active),-0.02,-0.067,0.004,0.093,-0.062,0.024,0.013,0.03,-0.043,-0.016
ARFRP1 (UniProt Q13795),0.108,-0.035,-0.008,-0.059,0.037,0.01,0.033,0.031,-0.027,-0.137,0.127,-0.261 (active),0.02,-0.168,0.111,0.039,-0.016,-0.024,0.071,0.168
BRD8 isoform 2 (UniProt Q9H0E9),-0.06,0.058,0.012,-0.296,0,-0.064,-0.015,-0.021,0.028,0.145,-0.201,0.042,0.027,-0.027,–,-0.113,–,–,0.019,0.06
ACSL5 isoform 3 (UniProt Q9ULC5),0.058,0.078,-0.082,-0.057,0.071,-0.063,0.005,-0.132,-0.072,0,-0.023,-0.118,0.073,-0.148,-0.009,-0.259,0.068,0.074,0.074,0.065
